This note sets out measurements from PubChem BioAssay (NCI).

Experiment [1] is described as follows: NCI Yeast Anticancer Drug Screen. Data for the rad50 strain (AID 155).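 Further: 0% = growth of vehicle-only cultures of the same strain.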 Conditions: S. cerevisiae rad50 strain growth inhibition, stronger effect = higher value. In short, it runs like this: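 Readout: growth inhibition relative to vehicle-treated cultures. Compound exposure was carried out in a genetically defined yeast strain deficient in DNA damage repair.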
The nature of experiment [2]: NCI Yeast Anticancer Drug Screen. Data for the mec2-1 strain (AID 157). Conditions: S. cerevisiae mec2-1 strain, stronger effect = higher value. The method, boiled down: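 Vehicle-treated cultures served as reference for growth inhibition of compound-exposed mec2-1 yeast.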
Experiment [3] in a line: NCI Yeast Anticancer Drug Screen. Data for the sgs1 mgt1 strain (AID 161).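 Further: 0% = growth of cultures given vehicle only.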 Particulars: S. cerevisiae sgs1 mgt1 strain, stronger effect = higher value. The method, boiled down: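 Mutant yeast exposed to compound; growth scored against vehicle-only wells.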
A short description of experiment [4]: NCI Yeast Anticancer Drug Screen. Data for the cln2 rad14 strain (AID 165).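 Further: 0% = growth equal to vehicle treated cultures.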 Conditions: S. cerevisiae cln2 rad14 strain, stronger effect = higher value. In short, it runs like this:
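Each compound was tested on cln2 rad14 yeast. Inhibition of growth was calculated against vehicle-exposed controls.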

A short description of experiment [5]: NCI Yeast Anticancer Drug Screen. Data for the bub3 strain (AID 167). Conditions: S. cerevisiae bub3 mutant strain, stronger effect = higher value. The method, boiled down:
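Readout: yeast growth inhibition, expressed relative to vehicle-only wells. The test organism is a mutant strain from a panel with lesions in DNA repair or checkpoint genes.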

The nature of experiment [6]: NCI Yeast Anticancer Drug Screen. Data for the mlh1 rad18 strain (AID 175). Conditions: S. cerevisiae mlh1 rad18 strain growth inhibition, stronger effect = higher value. In short, it runs like this:
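Vehicle-treated cultures served as the reference for growth inhibition in a yeast strain carrying DNA damage repair alterations exposed to each compound.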

The mark [7] stands for this setting: at 5.0 µM (retest, dose inferred, filed as 0.5).
[8] abbreviates: at 50.0 µM (retest, dose inferred, filed as 5.0).

Compounds without any hit were thinned out: in the full panel of roughly 79,000, 15% have a hit. Unmarked numbers belong to inactive results. Calls of active or inactive are those of the source. No stated cut-off is given here; in the data, active means growth inhibition above about 70%; inactive means the rest.

`CN(/N=C/c1ccc([N+](=O)[O-])o1)C(N)=O`: the growth inhibition is 10% in experiment [1] (setting [7]); 44% in experiment [1] (setting [8]); 80% (active) in experiment [1] (at 50.0 µM); 4% in experiment [2] (setting [7]); 18% in experiment [2] (setting [8]); 49.5% in experiment [2] (at 50.0 µM). In addition, the growth inhibition was 10% in experiment [3] (setting [7]); 57% in experiment [3] (setting [8]); 87.3% (active) in experiment [3] (at 50.0 µM); 3% in experiment [4] (setting [7]); 17% in experiment [4] (setting [8]); 49.5% in experiment [4] (at 50.0 µM). Further, the growth inhibition in experiment [5] (setting [7]) is 6%; in experiment [5] (setting [8]) it was 28%; in experiment [5] (at 50.0 µM), 46.3%; in experiment [6] (setting [7]), 22%; in experiment [6] (setting [8]), 58%; in experiment [6] (at 50.0 µM), 89.4% (active).

With `OC(OC/C(I)=C(/I)COC(O)C(Cl)(Cl)Cl)C(Cl)(Cl)Cl` (configuration not stated), the growth inhibition in experiment [1] (setting [7]) is 28%; in experiment [1] (setting [8]) it was 96% (active); in experiment [1] (at 50.0 µM) it was 97.2% (active); in experiment [2] (setting [7]), 34%; in experiment [2] (setting [8]) it was 94% (active); in experiment [2] (at 50.0 µM) it was 96.9% (active). Besides, the growth inhibition is -2% in experiment [3] (setting [7]); 86% (active) in experiment [3] (setting [8]); 94.8% (active) in experiment [3] (at 50.0 µM); -10% in experiment [4] (setting [7]); 70% (active) in experiment [4] (setting [8]); 76.7% (active) in experiment [4] (at 50.0 µM). Further, the growth inhibition in experiment [5] (setting [7]) is 1%; in experiment [5] (setting [8]) it was 94% (active); in experiment [5] (at 50.0 µM), 93.1% (active); in experiment [6] (setting [7]), 13%; in experiment [6] (setting [8]) it was 95% (active); in experiment [6] (at 50.0 µM), 97.1% (active).

With `S=C(C(=S)N1CCOCC1)N1CCOCC1`, the growth inhibition in experiment [1] (setting [7]) is 14%; in experiment [1] (setting [8]) it was 16%; in experiment [1] (at 50.0 µM), 0.05%; in experiment [2] (setting [7]), 12%; in experiment [2] (setting [8]), 16%; in experiment [2] (at 50.0 µM) it was 26.1%. Besides, the growth inhibition in experiment [3] (setting [7]) is 19%; in experiment [3] (setting [8]), 27%; in experiment [3] (at 50.0 µM) it was 12.8%; in experiment [4] (setting [7]), 15%; in experiment [4] (setting [8]) it was 12%; in experiment [4] (at 50.0 µM) it was -16.8%. Also, the growth inhibition in experiment [5] (setting [7]) was 22%; in experiment [5] (setting [8]), 23%; in experiment [5] (at 50.0 µM), 11.8%; in experiment [6] (setting [7]), 16%; in experiment [6] (setting [8]), 16%; in experiment [6] (at 50.0 µM), 7.95%.

For the molecule `O=C1c2scc(-c3ccccc3)c2-n2cccc21`, the growth inhibition was -6% in experiment [1] (setting [7]); 96% (active) in experiment [1] (setting [8]); 78.5% (active) in experiment [1] (at 50.0 µM); -10% in experiment [2] (setting [7]); 95% (active) in experiment [2] (setting [8]); 90.1% (active) in experiment [2] (at 50.0 µM). The growth inhibition in experiment [3] (setting [7]) is 2%; in experiment [3] (setting [8]), 87% (active); in experiment [3] (at 50.0 µM), 82.5% (active); in experiment [4] (setting [7]), 10%; in experiment [4] (setting [8]), 81% (active); in experiment [4] (at 50.0 µM), 80.8% (active). Besides, the growth inhibition in experiment [5] (setting [7]) was -16%; in experiment [5] (setting [8]), 94% (active); in experiment [5] (at 50.0 µM), 79% (active); in experiment [6] (setting [7]) it was -16%; in experiment [6] (setting [8]) it was 94% (active); in experiment [6] (at 50.0 µM) it was 88.2% (active).

`CN(C)CCOC1(CC2CCCCC2)CCC(C(C)(C)C)CC1` (configuration not stated): the growth inhibition in experiment [1] (setting [7]) was -9%; in experiment [1] (setting [8]), 100% (active); in experiment [1] (at 50.0 µM) it was 99% (active); in experiment [2] (setting [7]), -17%; in experiment [2] (setting [8]), 99% (active); in experiment [2] (at 50.0 µM), 99% (active). Besides, the growth inhibition in experiment [3] (setting [7]) was -6%; in experiment [3] (setting [8]), 99% (active); in experiment [3] (at 50.0 µM), 99.4% (active); in experiment [4] (setting [7]), 11%; in experiment [4] (setting [8]), 100% (active); in experiment [4] (at 50.0 µM), 99.5% (active). Further, the growth inhibition in experiment [5] (setting [7]) was -1%; in experiment [5] (setting [8]) it was 100% (active); in experiment [5] (at 50.0 µM), 98.9% (active); in experiment [6] (setting [7]), 14%; in experiment [6] (setting [8]), 100% (active); in experiment [6] (at 50.0 µM) it was 99.3% (active).

`COc1c(Br)c(=O)n(C)c(=O)n1C`: the growth inhibition was -11% in experiment [1] (setting [7]); 99% (active) in experiment [1] (setting [8]); 89% (active) in experiment [1] (at 50.0 µM); -10% in experiment [2] (setting [7]); 99% (active) in experiment [2] (setting [8]); 87.8% (active) in experiment [2] (at 50.0 µM). Further, the growth inhibition was -29% in experiment [3] (setting [7]); 98% (active) in experiment [3] (setting [8]); 91.2% (active) in experiment [3] (at 50.0 µM); -4% in experiment [4] (setting [7]); 99% (active) in experiment [4] (setting [8]); 88.3% (active) in experiment [4] (at 50.0 µM). Further, the growth inhibition is -26% in experiment [5] (setting [7]); 99% (active) in experiment [5] (setting [8]); 89.2% (active) in experiment [5] (at 50.0 µM); -11% in experiment [6] (setting [7]); 99% (active) in experiment [6] (setting [8]); 89% (active) in experiment [6] (at 50.0 µM).

As for `NNc1ccc2ccccc2n1`, the growth inhibition in experiment [1] (setting [7]) was -4%; in experiment [1] (setting [8]), 98% (active); in experiment [1] (at 50.0 µM) it was 87.5% (active); in experiment [2] (setting [7]) it was 1%; in experiment [2] (setting [8]), 93% (active); in experiment [2] (at 50.0 µM) it was 52.5%. The growth inhibition in experiment [3] (setting [7]) was 3%; in experiment [3] (setting [8]), 99% (active); in experiment [3] (at 50.0 µM), 46.2%; in experiment [4] (setting [7]) it was 6%; in experiment [4] (setting [8]) it was 52%; in experiment [4] (at 50.0 µM), 86.9% (active). The growth inhibition in experiment [5] (setting [7]) was 14%; in experiment [5] (setting [8]) it was 99% (active); in experiment [5] (at 50.0 µM) it was 93.2% (active); in experiment [6] (setting [7]), 19%; in experiment [6] (setting [8]), 99% (active); in experiment [6] (at 50.0 µM) it was 93.4% (active).

As for `Cc1ccc(SCC#CC#CCS(=O)c2ccc(C)cc2)cc1` (configuration not stated), the growth inhibition is 100% (active) in experiment [1] (setting [7]); 98% (active) in experiment [1] (setting [8]); 98.3% (active) in experiment [1] (at 50.0 µM); 87% (active) in experiment [2] (setting [7]); 99% (active) in experiment [2] (setting [8]); 98.5% (active) in experiment [2] (at 50.0 µM). The growth inhibition was 100% (active) in experiment [3] (setting [7]); 99% (active) in experiment [3] (setting [8]); 97.8% (active) in experiment [3] (at 50.0 µM); 44% in experiment [4] (setting [7]); 98% (active) in experiment [4] (setting [8]); 98% (active) in experiment [4] (at 50.0 µM). For the same molecule, the growth inhibition is 82% (active) in experiment [5] (setting [7]); 98% (active) in experiment [5] (setting [8]); 97% (active) in experiment [5] (at 50.0 µM); 97% (active) in experiment [6] (setting [7]); 98% (active) in experiment [6] (setting [8]); 97.6% (active) in experiment [6] (at 50.0 µM).

As to `CCOC(=O)C(NC(=O)c1ccccc1)[CH](c1ccc(OC)cc1)[Sn]([c]1ccccc1)([c]1ccccc1)[c]1ccccc1` (configuration not stated), the growth inhibition is 65% in experiment [1] (setting [7]); 89% (active) in experiment [1] (setting [8]); 77.7% (active) in experiment [1] (at 50.0 µM); 37% in experiment [2] (setting [7]); 91% (active) in experiment [2] (setting [8]); 75.2% (active) in experiment [2] (at 50.0 µM). Moreover, the growth inhibition in experiment [3] (setting [7]) is 38%; in experiment [3] (setting [8]), 88% (active); in experiment [3] (at 50.0 µM) it was 79.2% (active); in experiment [4] (setting [7]) it was 26%; in experiment [4] (setting [8]), 48%; in experiment [4] (at 50.0 µM), 54.5%. Also, the growth inhibition was 44% in experiment [5] (setting [7]); 94% (active) in experiment [5] (setting [8]); 79% (active) in experiment [5] (at 50.0 µM); 64% in experiment [6] (setting [7]); 86% (active) in experiment [6] (setting [8]); 69.1% in experiment [6] (at 50.0 µM).
